The full list was thinned out, with hits kept by preference.
FXIIa mix inh = human factor XIIa inhibitors, primary screen, biochemical, pooled compound mixtures, fluorogenic substrate; purified FXIIa; Coagulation factor XII (Homo sapiens), P00748; inhibition, % at 5 µM; 62,000 compounds, 0.2% hits
Candida biofilm = clotrimazole potentiators killing Candida biofilms, primary screen, with clotrimazole, Alamar Blue; 85,000 compounds, 0.14% hits; C. albicans biofilm + clotrimazole; inhibition, % at 6 µM;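 active = inhibition above 20%; inactive = inhibition below 20%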;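 note: preformed 24 hr biofilms exposed to compound for 48 hr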
D1 mod = D1 CRE-luciferase signal change, two-sided – cell-based, HEK293 D1, dopamine EC30, D1 allosteric modulator project, primary screen; dopamine EC30 potentiation; actives deviate in either direction; B-score at 10 µM; 58,000 compounds, 5.9% hits; AID 641, 2007;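 active = luminescence count or its row- and column-corrected plate score outside the 99.7% band of the plate's sample wells, on either side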
HePTP inhibitor = inhibitors of human HePTP phosphatase, primary screen, biochemical, absorbance, leukemia target; Tyrosine-protein phosphatase non-receptor type 7 (Homo sapiens), P35236; recombinant HePTP phosphatase activity, OD absorbance; inhibition, % at 20 µM; 110,000 compounds, 0.64% hits; AID 521, 2006; in the data active = inhibition above about 50%; inconclusive = no clear call, values can overlap the other calls
FXIa inh mix = FXIa protease inhibitors in compound pools, primary screen, biochemical, 10-compound mixtures; Coagulation factor XI (Homo sapiens), P03951; purified FXIa, fluorogenic substrate, pooled mixtures; inhibition, % at 5 µM; 62,000 compounds, 0.19% hits;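 note: each value is inhibition by a whole ten-compound pool holding the compound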
TNAP act DEA = human TNAP enzyme activators, primary screen, biochemical, luminescent, intermediate phosphate acceptor level. 64,000 tested, under 10 active. Alkaline phosphatase, tissue-nonspecific isozyme (Homo sapiens), P05186. activation factor at 20 µM. purified TNAP, CDP-star luminescence, 100 mM DEA, 30 min; active compounds read high; scale: 0 levamisole-inhibited, 1 vehicle-only enzyme;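 active = activation factor of at least 2 at 20 µM, relative to controls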
Target sequence (P05186 whole entry, looked up): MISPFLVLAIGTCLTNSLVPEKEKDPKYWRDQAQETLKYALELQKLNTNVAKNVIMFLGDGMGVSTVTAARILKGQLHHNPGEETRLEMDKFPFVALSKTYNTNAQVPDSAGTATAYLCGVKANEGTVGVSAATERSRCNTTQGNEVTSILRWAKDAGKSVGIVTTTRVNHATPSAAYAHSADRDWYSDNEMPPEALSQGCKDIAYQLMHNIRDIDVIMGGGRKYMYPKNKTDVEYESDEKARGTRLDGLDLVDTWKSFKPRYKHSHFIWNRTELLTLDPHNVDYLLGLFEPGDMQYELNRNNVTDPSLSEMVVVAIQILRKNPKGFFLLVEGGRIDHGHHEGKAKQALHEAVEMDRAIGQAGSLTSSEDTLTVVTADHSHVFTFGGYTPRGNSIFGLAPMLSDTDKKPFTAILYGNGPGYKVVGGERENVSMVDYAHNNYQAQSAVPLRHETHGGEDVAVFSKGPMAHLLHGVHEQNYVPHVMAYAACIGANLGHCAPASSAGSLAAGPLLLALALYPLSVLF
D1 PAM confirm = D1 receptor positive allosteric modulators, retest, confirmation, cell-based, HEK293 D1, CRE-luciferase, duplicate; dopamine EC30 potentiation; active compounds read high; 2,200 compounds, 88% hits; luminescence at 10 µM; shares compounds with D1 mod;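 active = luminescence in either of two replicates above the same-plate mean plus 3 SD of the low-dose dopamine control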
D1 ag no DA = D1 receptor agonism without dopamine, confirmation, mechanism study for D1 allosteric modulator project, cell-based, HEK293 D1, CRE-luciferase, secondary assay 1 | shares compounds with D1 mod | luminescence, no dopamine; active compounds read high | luminescence at 10 µM | 1,900 compounds, 0.8% hits; in the data active = luminescence above about 3900
Isoprot counter = isoproterenol response counter-screen activity for D1 modulators | shares compounds with D1 mod | HEK293 D1 CRE-luciferase, isoproterenol EC30 counter-screen; active compounds read high | luminescence at 10 µM | 2,200 compounds, 63% hits | AID 647;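 active = luminescence in either replicate above plate mean of wells with a partly effective reference agonist dose plus 3 SD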;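 note: isoproterenol raises cAMP through native beta-adrenoceptor Gs so signal bypasses D1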
Numbers stand for hits; - = inactive; ? = inconclusive; . = no result shown. Cut-off read from the data, not from the text of the source, unless noted: active = inhibition above about 20% (passing the limit was not always enough); inactive = the rest.

SMILES | FXIIa mix inh | Candida biofilm | D1 mod | HePTP inhibitor | FXIa inh mix | TNAP act DEA | D1 PAM confirm | D1 ag no DA | Isoprot counter
O=c1c2cc(Cl)ccc2[nH]c(=S)n1Cc1ccco1 | - | - | 2.83 | - | - | - | 9744 | - | -
FC(F)(F)c1nnc2ccc(N3CCCC3)nn12 | . | - | . | . | . | . | . | . | .
COc1ccc(-c2nnc3sc(C(C)N4C(=O)c5ccccc5C4=O)nn23)cc1 (stereo unspecified) | - | - | 9.32 | - | - | - | 10292 | - | 5324
O=C1NC(=S)S/C1=C/c1ccc(OCc2ccc(F)cc2)c(Br)c1 | . | . | . | - | . | . | . | . | .
O=C(c1cc2nc3c(c(C(F)(F)F)n2n1)CCc1ccccc1-3)N1CCN2CCCC2C1 (stereo unspecified) | - | - | - | - | - | - | . | . | .
CCOC(=O)C1CCCN(C(=O)c2cc3nc(-c4cccc(OC)c4)cc(C(F)(F)F)n3n2)C1 (stereo unspecified) | - | - | 11 | - | - | - | 14152 | - | 5168
Cc1cc(C)n(-c2nc3ccccc3c(=O)n2OC2CCCCC2)n1 | - | - | - | - | - | - | . | . | .
CCOC(=O)CSc1nc2cccnc2n1-c1ccc(F)cc1 | - | - | 22 | - | - | - | 24340 | - | 5172
CCCCn1cc(C(C)(C)C)c(C#N)c1NC(C)=O | - | - | 6 | - | - | - | 9748 | - | 3100
Cn1c(=O)c2c(nc(NCc3ccc4c(c3)OCO4)n2Cc2ccccc2F)n(C)c1=O | - | - | 4.69 | - | - | - | 6940 | - | 4792
Cc1cccc2c1N(C(=O)c1ccco1)C(C)(C)c1ssc(=S)c1-2 | . | . | . | - | . | . | . | . | .
N#Cc1sc2nc3c(c(-c4ccco4)c2c1N)CCCC3 | - | - | 9.6 | - | - | - | 12060 | - | 4060
Cc1cc(N)n2ncc(-c3cccc(Br)c3)c2n1 | - | . | 6.4 | - | - | - | 10808 | - | 3512
COc1ccc(NC(=O)C2=C(C)NC(=S)NC2c2ccc(OC)cc2)cc1 (stereo unspecified) | . | . | . | - | . | . | . | . | .
CCOC(=O)C1CSc2[nH]c(=O)sc2C1c1ccccc1 (stereo unspecified) | - | - | 8.2 | - | - | - | 11512 | - | 4456
Cc1ccc(C(C)C)c(OCC(=O)Nc2ccc(-c3nc4ncccc4o3)cc2)c1 | . | . | . | - | . | . | . | . | .
COc1ccccc1Nc1nc(N)nc(CSc2nncn2C)n1 | - | - | 12.4 | - | - | - | - | . | -
N/C(=N\S(=O)(=O)c1ccccc1)c1cccc(Cl)c1 | . | . | . | - | . | . | . | . | .
COc1cc(/C=C2/C(=O)NC(=O)N(c3ccccc3)C2=O)ccc1OCC(=O)O | . | . | . | - | . | . | . | . | .
Cc1noc(C)c1CSc1nc2ccccc2c(=O)n1-c1ccc(F)cc1F | - | - | . | - | - | - | . | . | .
CC(C)Sc1nc2c(cnn2-c2ccccc2)c(=O)[nH]1 | - | - | 15 | - | - | - | 15608 | - | 3492
O=C1c2ccccc2C(Nc2ccc3c(c2)OCO3)N1Cc1ccco1 (stereo unspecified) | - | . | 7.62 | - | - | - | 12600 | - | 3104
CC1N=C2c3ccccc3N=C(SCc3cc(=O)n4cc(Cl)ccc4n3)N2C1=O (stereo unspecified) | - | - | 4.19 | - | - | - | 10900 | - | 3512
CN(C)c1ccc(NC2=NC3(CCCCC3)N=C(N)N2)cc1 | . | . | . | - | . | . | . | . | .
Cc1nc2scc(-c3cccs3)c2c(=O)n1-n1cccc1 | - | - | 4.1 | - | - | - | 9316 | - | 4324
SMILES | FXIIa mix inh | Candida biofilm | D1 mod | HePTP inhibitor | FXIa inh mix | TNAP act DEA | D1 PAM confirm | D1 ag no DA | Isoprot counter
Oc1ccc(-c2nc(-c3ccc(O)c(O)c3)cs2)cc1 | - | - | 6.7 | - | - | - | 7572 | - | 5252
CCOc1ccccc1NC(=O)CSc1ncnc2c1oc1ccccc12 | - | - | 3.6 | - | - | - | 6488 | - | 3352
COc1cc(/C=C2\NC(=S)NC2=O)ccc1OC(=O)C12CC3CC(CC(C3)C1)C2 | . | . | . | - | . | . | . | . | .
C=CCNC(=O)CN(c1cccc(C(F)(F)F)c1)S(C)(=O)=O | . | . | . | - | . | . | . | . | .
Cc1ccccc1Nc1nc(N)nc(CSc2nnc(-c3ccccc3)n2C)n1 | . | - | . | . | . | . | . | . | .
CCOCCn1c(CN2CCN(c3cccc(Cl)c3)CC2)nc2c1c(=O)n(C)c(=O)n2C | - | - | - | - | - | - | . | . | .
Cc1cc(C)n(-c2nc3ccccc3c3nc(C)nn23)n1 | - | - | 9.6 | - | - | - | 13408 | . | 3020
Cc1ccc2nc3c(cc(C#N)c(=O)n3CCN3CCOCC3)c(=O)n2c1 | - | - | - | - | - | - | . | . | .
O=C(COc1ccc2c(c1)oc(=O)c1ccccc12)c1ccccc1 | . | . | . | - | . | . | . | . | .
COc1ccccc1-n1c(=O)[nH]c2c(C(N)=O)nc(CC(C)C)nc21 | - | - | 5.9 | - | - | - | 9424 | - | -
CCOC(=O)c1c(N)nn(C(C)=O)c1-c1ccccc1 | - | - | 19.9 | - | - | - | 19148 | - | 4208
O=C1N=C(N2CCCC2)S/C1=C\c1cccc(O)c1 | . | . | . | - | . | . | . | . | .
C#CCN(C#N)c1nc(NCC)nc(NC(C)C)n1 | - | - | 16.7 | - | - | - | 18300 | - | 5752
CCN(CC)CCCNC(=O)c1cc2c(-c3ccc(Cl)cc3)nn(C)c2s1 | - | - | - | - | - | - | . | . | .
N#Cc1c(SCC(N)=O)nsc1SCc1ccccc1Cl | - | - | 5.6 | - | - | - | 5884 | . | 2992
OCc1cn(-c2ccccc2)nc1-c1ccc(-c2nn(-c3ccccc3)cc2CO)cc1 | - | - | - | - | - | - | . | . | .
CCOc1cc(/C=C2\C(=O)NC(=O)N(c3cc(C)cc(C)c3)C2=O)cc(Cl)c1O | . | . | . | - | . | . | . | . | .
CC1=CC(C)(C)NC(=S)N1NC(=O)c1ccccc1 | . | . | . | - | . | . | . | . | .
CCOC(=O)C1=C(O)/C(=C/c2ccc(N(CC)CC)cc2)SC1=Nc1ccc(OC)cc1 | . | . | . | - | . | . | . | . | .
Cc1ccccc1OCCOc1ccc(Cl)cc1/C=N/n1cnnc1 | . | . | . | - | . | . | . | . | .
Cc1c(C(=O)NCc2ccccc2)oc2ccc(S(=O)(=O)N3CCCC3)cc12 | - | - | 11 | - | - | - | 21124 | - | 6456
COc1ccc2c(c1OC)C(=O)OC2Nc1ccc(F)c(Cl)c1 (stereo unspecified) | . | . | . | - | . | . | . | . | .
Cc1ccccc1NC(=O)c1sc2nc3c(c(-c4ccco4)c2c1N)CCC3 | . | - | . | . | . | . | . | . | .
Cc1cc(-c2nc3ccccc3[nH]2)c2ccccc2n1 | . | . | . | - | . | . | . | . | .

Bioassay records deposited in PubChem by several laboratories.
